# Results from PubChem BioAssay (EPA / NIEHS).
# Values joined by “and” are separate entries in the source; they are usually repeats but may differ in a detail not shown here. Equal entries are not always repeated. Active and inactive are the calls of the source. The calls were made as follows: active = hit-call score of the fitted dose curve at least 0.9, where 1 is the maximum; inactive = score below 0.9.
# Assay: BSK_BT_PBMCCytotoxicity: PBMC Cytotoxicity Assessment in the BioMAP Diversity Plus: BT Assay (AID 2284225)
# Conditions: primary human B cells with PBMC
# Protocol: BSK_BT is a cell-based, multiplexed-readout assay that uses B cell and peripheral blood mononuclear cells, a human vascular primary cell co-culture, with measurements taken at 24 hours after chemical dosing in a microplate: 96-well plate.BSK_BT_PBMCCytotoxicity is an assay component measured in the BSK_BT assay. It measures dehydrogenase activity, a form of viability reporter, as detected with fluorescence intensity signals by Alamar Blue Reduction technology.Data from the assay component BSK_BT_PBMCCytotoxicity was analyzed at the endpoint, BSK_BT_PBMCCytotoxicity, in the positive analysis fitting direction relative to DMSO as the negative control and baseline of activity. Using a type of viability reporter, gain or loss-of-signal activity can be used to understand cellular changes in viability. To generalize the intended target to other relatable targets, this assay endpoint is annotated to the 'cell cycle' intended target family, where the subfamily is 'cytotoxicity'.
# The levels of cell surface (or secreted, indicated by the prefix "s") biomarker endpoints were measured by ELISA. Overt cytotoxicity to cells in confluent adherent cultures (all systems other than the BT system) was assessed by measuring total protein levels using sulforhodamine B (SRB) staining in parallel cultures at the time of biomarker measurements, indicated as SRB endpoints. For proliferation assays for adherent cell types, individual cell types are cultured at sub-confluence and relative cell numbers quantified by SRB staining at time points optimized for each system (48 h: 3C and CASM3C systems; 72 h: BT and HDF3CGF systems; 96 h: SAg system). SRB was performed by staining cells with 0.1% SRB after fixation with 10% TCA and reading wells at 560 nm.Viability and proliferation of PBMC (T cells) was quantified by Alamar Blue reduction for the SAg and BT systems. For PBMC viability (referred to as PBMC Cytotoxicity within the assay endpoint names), cells were plated (75,000/well in a 96-well plate) and then chemical samples added for 1 h before addition of activators, SEB and TSST-1 (20 ng/mL final concentration each). Cells were incubated for 90 h. Then, Alamar Blue (20 uL/well) (Invitrogen, Cat DAL1100) was added for 6 h, and the plates were read with a fluorescence microplate reader at 546/580 nm (excitation/emission). For PBMC proliferation, cells were plated and activated as above but incubated for only 16 h prior to addition of Alamar Blue. Plates were read after 6 h.
Structure (SMILES),outcome,AC50
CCCCCCCCCC/C=C/C1CC(=O)OC1=O (stereo not given),inactive,–
Cc1cccnc1,inactive,–
CN(C)CCC(c1ccc(Cl)cc1)c1ccccn1 (stereo not given),inactive,–
CCCCCCCCCCC1CO1 (stereo not given),inactive,–
CCCCCCCCCCCCCCCCCC[N+](C)(C)C,–,4.37 µM (active)
CC[N+](CC)(CC(=O)Nc1c(C)cccc1C)Cc1ccccc1,inactive,–
CCCCCCC(O)CCCCCCCCCCC(=O)OC (stereo not given),inactive,–
OC(C(F)(F)F)(C(F)(F)F)C(O)(C(F)(F)F)C(F)(F)F,–,55.4 µM (active) and 36.9 µM (active)
Oc1cccc2ccccc12,inactive,–
CN(C)c1ccc(C(c2ccccc2)c2ccc(N(C)C)cc2)cc1,–,33.7 µM (active)
Cc1cc(-n2nc3ccc(Cl)cc3n2)c(O)c(C(C)(C)C)c1,inactive,–
COC(=O)/C=C\C(=O)OC,inactive,–
Sc1nc2ccccc2s1,inactive,–
O=C(C(=O)c1ccccc1)c1ccccc1,inactive,–
CC(C)CC(=O)CC(C)CC(C)C (stereo not given),inactive,–
